In the library only some 18% were active in any assay of this set; here they are far more common.
TDP1 cell CPT = growth inhibition of DT40 Tdp1-/-;hTDP1 cells with camptothecin (screen for TDP1 inhibitors). Potency, µM (highest dose often 46.2 µM), inactives show top-dose activity change, negative = growth inhibition, usual class: inhibitors. chicken DT40 Tdp1-/-;hTDP1 cells + 20 nM CPT, ATP luminescence, 48 h. 12% of 420,000 active. AID 686979; further: potency means the concentration at half of the fitted maximal effect; on the % scale 0 is the no-effect control and ±100 the full control effect; nearly all actives have a fitted effect of over 55% in size
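Chicken DT40 Tdp1-/- cells stably complemented with human TDP1 were seeded at 400 cells/well in medium containing 20 nM camptothecin, exposed to pin-transferred compounds, and grown at 37 °C for at least 48 hr. Viability was read as ATP luminescence.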
HepG2 viability = counter-screen for TGF-b inhibitors: cytotoxicity in HepG2 cells. HepG2 CAGA-GFP viability, ATP luminescence, 18 h. Potency, µM (series often up to 46.1 µM), for inactives: at the top dose activity change, negative = cytotoxicity, most hits filed as cytotoxic. 0.76% of 410,000 active; further: potency means the concentration at half of the fitted maximal effect
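CellTiter-Glo luminescence gave cytotoxicity after 18 hours at 37 degrees C. The cells were HepG2 CAGA-GFP in 1% FBS DMEM, stimulated with 500 pg/mL TGF-beta after compound addition. %Activity was normalised to no-cell wells (complete cell-killing) and DMSO (no toxicity), and curves were fitted and classified.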
TDP1 block = blocks human tyrosyl-DNA phosphodiesterase 1 | Potency, µM (titrated, usually from 130 µM), inactives show at the highest dose activity change, negative = inhibition, most hits filed as inhibitors | recombinant TDP1, AlphaScreen DNA substrate cleavage | 0.28% of 350,000 active | Q9NUW8; further: potency means the concentration at half of the fitted maximal effect; on the % scale 0 is the no-effect control and ±100 the full control effect; nearly all actives have a fitted effect of over 40% in size
Target sequence (Q9NUW8 whole entry, looked up): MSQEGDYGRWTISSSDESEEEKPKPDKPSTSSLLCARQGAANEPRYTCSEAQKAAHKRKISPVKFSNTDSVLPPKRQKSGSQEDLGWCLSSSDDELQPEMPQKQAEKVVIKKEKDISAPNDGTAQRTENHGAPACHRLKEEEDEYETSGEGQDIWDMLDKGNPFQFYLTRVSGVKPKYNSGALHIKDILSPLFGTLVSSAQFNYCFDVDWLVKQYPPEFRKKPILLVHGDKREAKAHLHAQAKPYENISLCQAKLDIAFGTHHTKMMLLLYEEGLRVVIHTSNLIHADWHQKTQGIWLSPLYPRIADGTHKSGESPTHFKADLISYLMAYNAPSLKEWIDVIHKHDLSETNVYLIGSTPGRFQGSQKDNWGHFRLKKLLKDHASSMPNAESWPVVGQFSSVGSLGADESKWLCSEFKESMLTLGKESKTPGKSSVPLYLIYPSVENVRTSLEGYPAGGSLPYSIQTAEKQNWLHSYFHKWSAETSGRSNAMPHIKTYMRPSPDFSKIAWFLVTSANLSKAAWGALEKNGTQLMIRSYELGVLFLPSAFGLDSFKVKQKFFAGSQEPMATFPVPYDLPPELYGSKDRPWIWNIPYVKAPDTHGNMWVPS
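Signal: AlphaScreen proximity between streptavidin donor and anti-FITC acceptor beads on intact substrate. Reaction: Tdp1 1 nM, substrate 15 nM final, 5 min RT after 15 min compound preincubation.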
TDP1 cell noCPT = qHTS for Inhibitors of human tyrosyl-DNA phosphodiesterase 1 (TDP1): qHTS in cells in absence of CPT | DT40 Tdp1-/- hTDP1 cells, no CPT, ATP luminescence, 48 h | Potency, µM (doses to about 46.2 µM), for inactives: at the highest dose activity change, negative = growth inhibition, actives largely listed as inhibitors | 15% of 420,000 active | AID 686978, 2013; further: potency means the concentration at half of the fitted maximal effect; on the % scale 0 is the no-effect control and ±100 the full control effect; nearly all actives have a fitted effect of over 55% in size
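Camptothecin absent (DMSO only). Human TDP1-complemented DT40 knockout cells, 400 cells/well, 37 °C for minimum 48 hr; ATP measured via CellTiter-Glo, 30 min dark incubation, luminescence.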
TGFb inhibitor = blocks TGF-b signaling | HepG2 CAGA-GFP TGF-b/SMAD3 reporter, GFP fluorescence, 18 h; TGF-beta stimulated, 500 pg/mL final | Potency, µM (doses to about 46.1 µM), without a hit: at the top dose activity, negative = inhibition, most hits filed as inhibitors | 1.2% of 410,000 active; further: potency means the concentration at half of the fitted maximal effect; on the % scale 0 is the no-effect control and ±100 the full control effect; nearly all actives have a fitted effect of over 65% in size
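Using HEPG2 CAGA-GFP reporter cells at 1000 cells/well, we pinned test compounds, stimulated with recombinant TGF-beta (500 pg/mL final) and measured total well GFP after 18 h.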
IL-1B inflam inh = inhibitors of inflammasome signaling (IL-1 beta secretion) | THP-1 LPS/ATP IL-1B secretion, AlphaLISA, 16 h; active compounds read low | 4.7% of 360,000 active | activity change, % at 57.5 µM; in the data active means activity change below about -50%; inconclusive means mostly about -30% to -49%; further: on the % scale 0 is the no-effect control and ±100 the full control effect
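THP-1 cells pretreated 1 hr with compounds (up to 57.5 uM final), then stimulated with LPS (250 ng/mL final) plus ATP (1.25 mM final); secreted IL-1B measured by AlphaLISA after 16 hr, decreased signal indicating inhibition.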
* = called active by the depositor; ? = inconclusive; . = not tested or not shown; [ ] = another dose, or the depositor's remark. Unless noted, the call rests on the fitted dose curve; in most records, active means well fitted curve in the direction sought with a large enough effect; inconclusive means small, poorly fitted or top-dose-only effect, or another doubt; inactive means no such curve, though single readings can be large; an effect the other way counts as inactive or inconclusive.

SMILES	TDP1 cell CPT	HepG2 viability	TDP1 block	TDP1 cell noCPT	TGFb inhibitor	IL-1B inflam inh
NS(=O)(=O)c1ccc(N2C(=O)C3CC=CCC3C2=O)cc1 (stereo not drawn)	-3.1%	21.0%	56.2µM*	-5.1%	1.2%	14.0
COc1ccc(-c2cc(=O)c3c(O)cc(O)c(-c4cc(-c5cc(=O)c6c(O)cc(OC)cc6o5)ccc4OC)c3o2)cc1	.	.	13.4%	.	.	.
O=C(N/N=C/C=C\c1ccco1)c1ccccn1	9.2µM*	-1.0%	.	16.4µM*	?	-4.6
CC1Cc2nc(SCC(=O)N3CCc4ccccc43)n(C)c(=O)c2S1 (stereo not drawn)	?	-4.8%	5.9%	23.1µM*	?	18.0
COc1ccc(Br)cc1S(=O)(=O)Nc1ncn[nH]1	?	27.4%	1.9%	9.5%	20.9%	-9.1
Cc1ccc(C(C)C)c(OCC(=O)Nn2c(C)nc3ccccc3c2=O)c1	-20.7%	-38.7%	5.9%	6.51µM*	?	23.0
CCOC(=O)c1cnc2c(Cl)cccc2c1NCCCN1CCOCC1	?	-2.3%	.	?	2.1%	-13.6
Cc1ccc(S(=O)(=O)N2CCN(C(=O)C(O)c3ccccc3)CC2)cc1 (stereo not drawn)	19.2%	.	.	4.1%	.	0.6
O=C(C=Cc1ccco1)c1ccc2ccccc2c1	?	-23.9%	.	?	-29.9%	-64.8*
CCOC(=O)c1ccc(NC(=O)Cn2nc(SC)c(S(=O)(=O)c3ccc(Cl)cc3)c2N)cc1	?	-34.5%	3.6%	20.6µM*	5.01µM*	.
S=c1[nH]nc(COc2ccccc2)n1/N=C/c1c(Cl)cccc1Cl	-25.1%	-3.6%	.	-28.3%	-25.2%	-1.2
Cc1cc(=O)c(C(=O)Nc2cccc(C(=O)NC3CC3)c2)nn1-c1ccccc1Cl	-27.1%	-9.6%	-1.1%	18.0%	-7.5%	-54.0*
Clc1ccc(CN2CCC(c3nc4ccc(Cl)cc4[nH]3)CC2)cc1	16.4µM*	-61.5%	2.1%	11.6µM*	?	-61.4*
CC1CCN(C(=O)CSc2nnc(CSc3ncccn3)n2C)CC1	-23.6%	0.0%	-1.0%	-2.3%	-11.6%	-12.2
NS(=O)(=O)c1cccc(NC(=O)COC(=O)CNC(=O)c2ccc(-c3ccccc3)cc2)c1	-7.2%	6.4%	3.8%	16.8%	1.3%	26.4
CCCC(=O)NCC1(N(C)C)CCCCC1	-0.7%	5.8%	3.6%	?	-7.0%	.
Cc1ccc(CC2(OCCN(C)C)CCC(C(C)(C)C)CC2)cc1 (stereo not drawn)	18.4µM*	-113.3%	.	14.6µM*	?	-99.5*
Cc1cc(Cl)c2oc(C(=O)N(C)CCCCN3CCOCC3)c(C)c2c1	-18.5%	-22.3%	3.2%	?	7.3%	-7.3
Cc1ccc(OCC(=O)Nc2ccc(CN3CCOCC3)cc2)cc1C	3.5%	-12.4%	4.9%[56.1 µM]	?	?	-9.1
CNC(=O)c1[nH]nc2c1CCc1cc(OC)ccc1-2	?	-10.7%	.	?	-6.3%	?
Cc1ccc(C(=O)N/N=C\c2cccnc2)s1	7.1%	-4.0%	4.2%	7.0%	14.5%	-9.4
CCOC(=O)N1CCc2c(sc3c2C(=O)NC(c2ccc(C(=O)OC)cc2)N3)C1 (stereo not drawn)	7.31µM*	-16.8%	0.0%	13µM*	?	.
COc1cccc(-c2ccc(NC(=O)C3CCCN(CCCn4nc(C)cc4C)C3)cc2)c1 (stereo not drawn)	18.4µM*	-86.0%	3.9%	?	?	-3.6
C[C@H](NS(=O)(=O)OCC(Cl)(Cl)Cl)C1CC1c1ccccc1 (stereo partly drawn)	-19.6%	-26.4%	.	-22.7%	?	1.4
C=CCC1(N(C(C)=O)c2ccccc2C)CCCCC1	-1.3%	-49.1%	-2.4%	-18.4%	?	5.3
SMILES	TDP1 cell CPT	HepG2 viability	TDP1 block	TDP1 cell noCPT	TGFb inhibitor	IL-1B inflam inh
CC(Oc1ccc(F)cc1)C(=O)Nc1nc(-c2ccc(F)cc2)ns1 (stereo not drawn)	?	-42.3%	4.7%	13µM*	?	.
C=CCSc1n[nH]c(-c2ccc(OCCC)cc2)n1	29.1µM*	-27.3%	6.6%	16.4µM*	0.4%	-3.5
COC(=O)c1c(C)[nH]c(C(=O)C(C)OC(=O)c2cc(C)oc2C)c1C (stereo not drawn)	?	-10.7%	1.2%	16.4µM*	-27.9%	8.1
Nc1cccc2c1C(=O)N(C(=O)/C=C/c1cccc(F)c1)C2=O	?	13.4%	2.6%	?	14.1µM*	-70.2*
Cc1cc(C)c(S(=O)(=O)N/N=C/c2ccc([N+](=O)[O-])o2)c(C)c1	23.1µM*	-36.8%	1.4%[56.1 µM]	?	-3.2%	-3.5
Cc1cc(C)nc(Nc2nc3ccccc3[nH]2)n1	0.7%	-24.2%	5.2%	-15.4%	-0.7%	27.2
CCc1nc2ccc(C(=O)NCCc3ccccn3)cn2c1N(C)Cc1ccc(N(C)C)cc1	?	12.6µM*	.	?	?	?
Cc1c(C(=O)Nc2ccc(F)cc2)sc2ncn(CC(=O)N3CCCCC3)c(=O)c12	-7.4%	-35.4%	3.8%	?	18.7%	35.0
CN(C)CCCNc1oc(-c2ccc(Cl)cc2)nc1C#N	?	-25.2%	4.9%	?	6.8%	15.5
c1ccc2c(c1)oc1c(NCC3CCCO3)ncnc12 (stereo not drawn)	?	-23.9%	4.8%	18.4µM*	0.0%	117.1
COc1cccc(OC)c1C(=O)Nc1cccc(C(C)=O)c1	7.2%	-11.0%	3.2%	-2.5%	-1.8%	-21.9
CN(C)C1(CNC(=O)C2CCN(S(=O)(=O)c3ccccc3C(F)(F)F)CC2)CCCCC1	5.2%	-6.8%	0.8%	?	-3.7%	-6.7
COc1ccc(CCNc2nc(-c3cccnc3)nc3ccccc23)cc1OC	13µM*	-30.5%	10.0%	9.2µM*	-16.4%	?
O=C(c1cc(S(=O)(=O)N2CCOCC2)c(Cl)cc1Cl)N1CCCCC1	-20.2%	-10.4%	0.0%	-27.9%	-16.4%	12.5
C[C@H](O)C#Cc1ccc2c(c1)O[C@@H](CN(C)Cc1ccc(-c3ccccc3)cc1)[C@H](C)CN([C@@H](C)CO)S2(=O)=O	2.91µM*	7.08µM*	.	3.66µM*	?	?
O=C(NCC(c1cccnc1)N1CCc2ccccc2C1)c1ccc(F)c(F)c1 (stereo not drawn)	8.2µM*	-29.5%	1.3%	7.31µM*	?	.

Compound activity: PubChem, National Center for Advancing Translational Sciences (NCATS)
